In PubChem BioAssay AID1851 (National Center for Advancing Translational Sciences (NCATS), 2009):
“And” between values parts separate entries of the source, which are not always exact repeats. Identical values can stand only once. Hit rate of the full screen: of about 16,000 compounds, about 5,800 (36%) were called active. Roughly 23% stayed inconclusive and do not appear here. Calls come from the whole dose curve; as a rule, active = well fitted curve in the direction sought with a large enough effect; inconclusive = small, poorly fitted or top-dose-only effect, or effect the other way; inactive = no such curve, though single readings can be large or run the other way. This is one part of the list. Where a structure was tested more than once in an assay, its records may differ in their call.
% is set by controls: 0 for no effect and ±100 for the full control effect.

What follows are molecules tested against Cytochrome P450 2C19 (Homo sapiens) (UniProt P33261) (assay: Cytochrome panel assay with activity outcomes). Conditions: recombinant CYP, pro-luciferin dealkylation, luminescence, p450-cyp2c19; series mostly up to 57.1 µM.
Chain of Cytochrome P450 2C19 (Homo sapiens) (P33261 whole entry, looked up): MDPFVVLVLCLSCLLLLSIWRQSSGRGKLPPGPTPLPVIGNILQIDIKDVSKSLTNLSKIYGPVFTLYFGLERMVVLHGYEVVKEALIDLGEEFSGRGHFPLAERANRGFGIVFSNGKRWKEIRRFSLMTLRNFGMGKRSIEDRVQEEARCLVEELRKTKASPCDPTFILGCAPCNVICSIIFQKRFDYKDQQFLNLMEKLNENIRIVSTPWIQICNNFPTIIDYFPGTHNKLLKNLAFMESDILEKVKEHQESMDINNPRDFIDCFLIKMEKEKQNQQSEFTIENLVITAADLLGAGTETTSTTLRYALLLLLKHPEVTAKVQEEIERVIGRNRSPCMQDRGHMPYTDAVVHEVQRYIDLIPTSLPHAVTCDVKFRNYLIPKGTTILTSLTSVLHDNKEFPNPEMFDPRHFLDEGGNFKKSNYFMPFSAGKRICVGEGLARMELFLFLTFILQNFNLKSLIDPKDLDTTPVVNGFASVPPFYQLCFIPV
`C[C@H]1CN(C2CCC(C#N)(c3ccc(F)cc3)CC2)CC[C@@]1(C(=O)O)c1ccccc1` (some centres undefined) was tested, and the activity, negative = inhibition was -32.5% [at 25.6 µM] (inactive). In the case of `C[C@@]12CC[C@H](O)C[C@@H]1CC[C@H]1[C@H]2CC[C@@]2(C)[C@@H](C3=CC(=O)OC3)CC[C@]12O`, the AC50 is reported as “inactive”. In the case of `N#C/C(=C\c1ccc(O)c(O)c1)C(N)=S`, the AC50 is reported as “inactive and 25.1 µM (active)”. In the case of `c1ccc(CN2CCN(Cc3ccc4c(c3)OCCO4)CC2)cc1`, the AC50 is reported as “inactive”. In the case of `O=C(Cc1ccc(Cl)c(Cl)c1)N1CCCC[C@H]1CN1CCCC1`, the AC50 is reported as “inactive and 6.31 µM (active)”. In the case of `C[C@@]12C(=O)OC(=O)[C@@]1(C)[C@H]1CC[C@@H]2O1`, the AC50 is reported as “inactive”. In the case of `CC1=NN(c2ccccc2)C(=O)[C@@H]1N=Nc1ccc([As](=O)(O)O)c(O)c1`, the activity, negative = inhibition is reported as 22.8% [at 11.4 µM] (inactive). `C[N+](C)(C)CCCCCCCCCC[N+](C)(C)C` was tested, and the AC50 was “inactive”. With `C[N+]12CCC(CC1)[C@@H](OC(=O)C(O)(c1ccccc1)c1ccccc1)C2` the AC50 was “inactive”. With `Cc1nnc2ccc(-c3cccc(C(F)(F)F)c3)nn12` the AC50 was “inactive”. With `C(=C/c1ccccc1)/CN1CCN(CCOC(c2ccccc2)c2ccccc2)CC1` the AC50 was 10 µM (active). With `N#Cc1ccc(CN2CCCC3(CCN(C(=O)Oc4ccccc4)CC3)C2)cc1` the AC50 was “inactive”. For `FC(F)(F)c1nc2ccc(SSc3ccc4nc(C(F)(F)F)[nH]c4c3)cc2[nH]1`, the AC50 was 5.01 µM (active). `CCOC(=O)Cn1cc(C(=O)c2ccccc2F)c2ccccc21` was tested, and the AC50 was 3.55 µM (active). In the case of `NP(N)(=O)NC(=O)c1ccc(F)cc1`, the AC50 is reported as “inactive”. For `O=C(O)[C@H]1CCN1`, the AC50 was “inactive”. `C/C=C1\C[N@@+]2(C)CC[C@@]34C(=C(C=O)[C@H]1C[C@H]32)Nc1ccccc14` was tested, and the AC50 was “inactive”. In the case of `C[C@@H]1O[C@H](O[C@@H]2CC[C@@]3(C=O)[C@H]4CC[C@@]5(C)[C@@H](C6=CC(=O)OC6)CC[C@@]5(O)[C@@H]4CC[C@]3(O)C2)C[C@H](O)[C@@H]1O`, the AC50 is reported as “inactive”. In the case of `C[C@]1(O)CC[C@H]2[C@@H]3[C@@H](O)CC4=CC(=O)CC[C@@]4(C)[C@H]3CC[C@]21C`, the activity, negative = inhibition is reported as 12.3% [at 11.4 µM] (inactive). In the case of `CC(=O)OCC(=O)[C@@H]1CC[C@H]2[C@H]3CC[C@H]4C[C@@H](O)CC[C@]4(C)[C@@H]3C(=O)C[C@@]12C`, the AC50 is reported as “inactive”. In the case of `C[N+]1(C)CCO[C@](O)(c2ccc(-c3ccc([C@]4(O)C[N+](C)(C)CCO4)cc3)cc2)C1`, the AC50 is reported as “inactive”. In the case of `CC1=C(O)C(=O)[C@H]2O[C@@H]2C1=O`, the AC50 is reported as 0.158 µM (active). `COC1=C[C@H]2C3=C([C@H]2C1=O)[C@H](NC(C)=O)CCc1cc(OC)c(OC)c(OC)c13` was tested, and the AC50 was “inactive”. `O=P(O)(O)c1ccccc1` (tested in a mixture with another compound) was tested, and the activity, negative = inhibition was 41.3% [at 11.4 µM] (inactive). With `c1csc(CN2CCC3(CCNCC3)CC2)n1` the AC50 was “inactive”. For `CCN(CC)C(=O)N[C@@H]1C[C@H]2c3cccc4[nH]cc(c34)C[C@@H]2N(C)C1`, the AC50 was “inactive”. With `O=C(O)/C=C(\CC(=O)O)C(=O)O` the activity, negative = inhibition was -16.7% [at 11.4 µM] (inactive). In the case of `C=C(CC1(CNP(=O)(c2ccccc2)c2ccccc2)CC1)c1ccccc1`, the AC50 is reported as “inactive”. In the case of `CC1(C)N(O)C(c2ccc(C(=O)O)cc2)=[N+]([O-])C1(C)C`, the AC50 is reported as “inactive”. With `N[C@H](Cc1ccc2oc3cc(=O)c4ccccc4c-3nc2c1)C(=O)O` the activity, negative = inhibition was -35.8% [at 11.4 µM] (inactive). For `CCN1CCN(Cc2cc(OC)c(OC)cc2[N+](=O)[O-])CC1`, the AC50 was “inactive”. For `COC(=O)c1cc2c(cn1)[nH]c1ccccc12`, the AC50 was 3.98 µM (active). For `NC(=O)c1ccc(-c2nc(-c3ccc4c(c3)OCO4)c(-c3ccccn3)[nH]2)cc1`, the AC50 was 2.51 µM (active). `O=C(O)CN1CCN(CC(=O)O)CC(=O)[O][Hg][O]C(=O)C1` was tested, and the AC50 was 0.794 µM (active). `Cn1c[n+](C)cc1C(O)c1ccccc1` (centres undefined) was tested, and the AC50 was “inactive”. In the case of `NCCCN1CCN(c2ccccc2)CC1`, the activity, negative = inhibition is reported as 2.32% [at 11.4 µM] (inactive). In the case of `C[N+]1(C)CCc2cc3c(cc2[C@@H]1[C@@H]1OC(=O)c2c1ccc1c2OCO1)OCO3`, the AC50 is reported as “inactive”. For `CN1C(=O)C(=Cc2ccccc2Oc2ccc(Cl)c(F)c2)C(=O)N(C)C1=O`, the AC50 was 3.55 µM (active). With `CCCCn1c(O)c(C(CC)=Nc2ccc(OC)cc2OC)c(=O)[nH]c1=O` the AC50 was 15.8 µM (active). For `CN1CCN(C(=O)O[C@@H]2c3nccnc3C(=O)N2c2ccc(Cl)cn2)CC1`, the AC50 was 15.8 µM (active). `CC(C)CN1CCC2(CC1)CCN(S(C)(=O)=O)CC2` was tested, and the AC50 was “inactive”. `CO[C@H]1[C@H](O)[C@H](O[C@@H]2[C@H](Oc3cccc4c(O)c5c(=O)oc6ccc(C)c7c(=O)oc(c34)c5c67)O[C@@H](C)[C@H](O)[C@H]2O)O[C@@H](C)[C@@H]1O` was tested, and the activity, negative = inhibition was 22.4% [at 11.4 µM] (inactive). For `O=C(COc1ccc2ccccc2c1)N1CCN(CC2CC3C=CC2C3)CC1` (centres undefined), the AC50 was 10 µM (active). `C[N+]1(C)[C@@H]2CC[C@H]1CC(OC(=O)[C@@H](CO)c1ccccc1)C2` (some centres undefined) was tested, and the AC50 was “inactive”. In the case of `O=C(O)C[C@H]1NCc2cc3ccccc3nc21`, the activity, negative = inhibition is reported as 22.2% [at 11.4 µM] (inactive). With `CC[C@@]1(O)C(=O)OCc2c1cc1n(c2=O)Cc2cc3c(NC(=O)CN)cccc3nc2-1` the activity, negative = inhibition was 11.8% [at 11.4 µM] (inactive). With `N=C(N)SCc1ccc(Cl)c2ccccc12` (tested in a mixture with another compound) the activity, negative = inhibition was -27.8% [at 11.4 µM] (inactive) and -26.6% [at 11.4 µM] (inactive). In the case of `C[C@H](N)Cc1c[nH]c2ccc(O)cc12`, the AC50 is reported as “inactive”. `CC[C@H]1CN2CCc3cc(OC)c(OC)cc3[C@H]2C[C@@H]1C[C@H]1NCCc2c1[nH]c1ccc(O)cc21` was tested, and the activity, negative = inhibition was 34.7% [at 11.4 µM] (inactive). `C[C@H]1C(=O)O[C@@H]2CCN3CC=C(COC(=O)[C@@](C)(O)[C@@]1(C)O)[C@H]23` was tested, and the AC50 was “inactive”. In the case of `O=c1[nH]c(=O)n([C@H]2C[C@H](O)[C@H](CO)O2)cc1/C=C\Br`, the AC50 is reported as “inactive”. For `c1cncc(CNCCN2CCNCC2)c1`, the activity, negative = inhibition was 7.54% [at 11.4 µM] (inactive). In the case of `CC[N@+]1(C)CCC[C@@H](OC(=O)C(O)(c2ccccc2)c2ccccc2)C1`, the AC50 is reported as “inactive”. In the case of `CNC(=O)OCC[N+](C)(C)C`, the AC50 is reported as “inactive”. `CCCCN(CCCC)CCC(O)c1cc2c(Cl)cc(Cl)cc2c2cc(C(F)(F)F)ccc12` (centres undefined) was tested, and the AC50 was “inactive”. In the case of `O=[N+]([O-])c1ccc(S(=O)(=O)Cc2ccccc2)c([N+](=O)[O-])c1`, the AC50 is reported as 2 µM (active). For `COC(=O)[C@@H]1[C@@H]2C[C@H]3c4[nH]c5cc(OC)ccc5c4CCN3C[C@@H]2C[C@H](OC(=O)/C=C\c2cc(OC)c(OC)c(OC)c2)[C@H]1OC`, the AC50 was “inactive”. With `CCc1ccccc1NC(=S)NC1CC2CCC(C1)N2Cc1ccco1` (centres undefined) the AC50 was “inactive”. In the case of `c1csc(CN2CC3(CCNCC3)C2)n1`, the AC50 is reported as “inactive”. For `c1ccc2c(c1)-c1ccccc1C2N1CC2CCC(CC2)C1`, the activity, negative = inhibition was -44.5% [at 11.4 µM] (inactive). `O=C(O)c1ccccc1Nc1cccc(C(F)(F)F)c1` was tested, and the AC50 was “inactive”. `CNC[C@H](O)c1ccc(OC(=O)C(C)(C)C)c(OC(=O)C(C)(C)C)c1` was tested, and the activity, negative = inhibition was 40.4% [at 25.6 µM] (inactive). `CCCC[N+]1(C)[C@@H]2CC(OC(=O)[C@@H](CO)c3ccccc3)C[C@H]1[C@H]1O[C@H]12` (some centres undefined) was tested, and the AC50 was “inactive”. With `NCCCNCCSP(=O)(O)O` the AC50 was “inactive”. `CCCN(CCC)[C@H]1CCc2c(F)ccc(O)c2C1` was tested, and the AC50 was “inactive”. In the case of `NS(=O)(=O)c1ccc(-c2ccc([As](=O)(O)O)cc2)cc1`, the activity, negative = inhibition is reported as 24.2% [at 11.4 µM] (inactive). `CC(=O)OC1=CC2=CC[C@H]3[C@H]4CCC(=O)[C@@]4(C)CC(=O)[C@]3(S)[C@]2(C)CC1` was tested, and the activity, negative = inhibition was -14.8% [at 11.4 µM] (inactive). With `O=C(O)[C@@H]1C[C@H]1[C@@H](NP(=O)(c1ccccc1)c1ccccc1)c1ccccc1` the AC50 was “inactive”. In the case of `CN1CCc2cccc(Cl)c2CC1`, the AC50 is reported as “inactive”. In the case of `N[C@@H](CP(=O)(O)O)C(=O)O`, the activity, negative = inhibition is reported as 9.32% [at 11.4 µM] (inactive). In the case of `COc1ccc2c(c1)[C@]13CCCC[C@@H]1[C@H](C2)NCC3`, the AC50 is reported as “inactive”. For `Cc1cc(Cc2cc(C)c(N)cc2N)c(N)cc1N`, the activity, negative = inhibition was -42.7% [at 11.4 µM] (inactive). In the case of `Cc1c(OCC(F)(F)F)ccnc1CS(=O)c1nc2ccccc2[nH]1` (centres undefined), the AC50 is reported as 0.1 µM (active). With `CCCCn1c(O)c(C=NCCN2CCCCC2)c(=O)[nH]c1=O` the AC50 was “inactive”. With `N[C@H](CCC(=O)N[C@H](CSN=O)C(=O)NCC(=O)O)C(=O)O` the AC50 was 1.58 µM (active). For `Oc1ccc2c3c1O[C@H]1c4[nH]c5c(c4C[C@@]4(O)[C@@H](C2)N(CC2CC2)CC[C@]314)C[C@]1(O)[C@H]2Cc3ccc(O)c4c3[C@@]1(CCN2CC1CC1)[C@@H]5O4`, the AC50 was “inactive”. With `N[C@@H](Cn1cc(I)c(=O)[nH]c1=O)C(=O)O` the AC50 was “inactive”. For `COc1ccc(C(=O)OC2C[C@H]3CC[C@@H](C2)N3C)cc1OC` (some centres undefined), the AC50 was “inactive”. `CO[C@@H]1CC=C2CCN3CCC4=C(CC(=O)OC4)[C@]23C1` was tested, and the AC50 was “inactive”. `c1cncc([C@@H]2CCCCN2)c1` was tested, and the AC50 was “inactive and 2 µM (active)”. For `O=C(O)[C@@H](O)[C@@H](O)[C@@H]1[O][Sb][O][C@@H]1CO`, the activity, negative = inhibition was 21.2% [at 11.4 µM] (inactive). With `NC(=O)c1ccc(C(=O)Nc2ccc([As](=O)(O)O)cc2)cc1` the activity, negative = inhibition was 10.2% [at 11.4 µM] (inactive). With `CC(C)NC(=O)N1CCC2(CC1)CCN(C(=O)Oc1ccccc1)CC2` the AC50 was “inactive”. With `O=C(NCCN1CCN(C(=O)C(c2ccccc2)c2ccccc2)CC1)C(=O)Nc1ccccc1` the AC50 was 25.1 µM (active).
